Shown are actives, neighbours in structure and some others; about 2.2% of the full set was active somewhere.
Abeta yeast res: compounds reversing amyloid beta toxicity in yeast. yeast expressing A-beta42, growth rescue, OD600, 48 h; response scale: 0% DMSO, 100% iron-clioquinol control. AID 1347071. 410,000 compounds, 0.063% hits. Potency, µM (series often up to 46.1 µM), usual class: activators; note: nearly all actives have a fitted effect of over 55% in size
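Yeast growth medium received pinned compounds, then yeast cells expressing toxic A-beta were added; plates incubated at 30 C for 48 hr. Growth read as absorbance at 600 nm, normalized to DMSO and equimolar FeCl3 plus clioquinol controls.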
aSyn yeast inh: rescues yeast growth from alpha-synuclein toxicity; 370,000 compounds, 0.14% hits; Yeast expressing alpha-synuclein, growth rescue, BacTiter-Glo, 24 h; Potency, µM (titrated, usually from 46.1 µM), usual class: activators; note: nearly all actives have a fitted effect of over 65% in size
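Rescue of yeast growth: cells expressing toxic alpha-synuclein, induced in galactose at OD600 0.02, incubated with compound 24 h at 30 C. ATP luminescence quantified growth; inhibitors of toxicity appear as activators.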
FUS suppressor: rescues growth of FUS-expressing yeast; S. cerevisiae FUS-expressing, growth rescue, OD600, 24 h; Potency, µM (series often up to 76.6 µM), usual class: activators; 390,000 compounds, 0.24% hits; AID 1347120; note: nearly all actives have a fitted effect of over 55% in size
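Galactose (2%) drives FUS expression in yeast precultured in raffinose; seeding density OD 0.005. Test compounds incubated 24hr at 30C and 99% humidity before absorbance at 600 nm was measured.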
TDP43 rescue: TDP-43 toxicity inhibition in yeast; TDP-43 expressing yeast growth rescue, BacTiter-Glo, 24 h; Potency, µM (top dose mostly 46.1 µM), most hits filed as activators; 410,000 compounds, 1.8% hits; note: nearly all actives have a fitted effect of over 50% in size
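Galactose-induced TDP-43 yeast, OD600=0.02, compound pinned; 24 hr, 30 deg C; BacTiter-Glo luminescence for growth. Inhibitors of TDP-43 toxicity read as activators.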
Mito fusion act: mitochondrial division inhibition or fusion activation | S. cerevisiae fusion-defective mutant growth rescue, CellTiterGlo 48 h | Potency, µM (top dose mostly 46.1 µM), usual class: activators | 320,000 compounds, 0.23% hits | AID 485298; note: nearly all actives have a fitted effect of over 45% in size
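Temperature-sensitive fusion-defective S. cerevisiae (e.g. fzo1-1, mgm1-5) were grown with compound in YPEG medium (3% ethanol, 3% glycerol) for 48 hours at 37C. Growth rescue was measured as viability by CellTiterGlo luminescence after 10 minutes at ambient.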
A number is an active result; i = inactive; ? = inconclusive; nt = no result given; [ ] = another dose, or the depositor's remark. Calls come from the whole dose curve; as a rule, active = well fitted curve in the direction sought with a large enough effect; inconclusive = small, poorly fitted or top-dose-only effect, or another doubt; inactive = no such curve, though single readings can be large; an effect the other way counts as inactive or inconclusive.

SMILES	Abeta yeast res	aSyn yeast inh	FUS suppressor	TDP43 rescue	Mito fusion act
Cc1c(C(=O)Nc2ccc(F)cc2F)sc2nc3n(c(=O)c12)N=C(c1ccccc1)CS3	i	nt	i	i	nt
Clc1cccc(-n2cc(-c3ccccc3)c3c(N4CCCCC4)ncnc32)c1	i	nt	i	?	nt
Cc1cc(C(=O)N2CCC(Cc3ccccc3)CC2)ccc1[N+](=O)[O-]	i	i	11µM	?	i
Cc1ccc(CC(=O)NCC2CCCCC2)cc1	i	i	i	i	i
O=[N+]([O-])c1ccc2c(c1)-c1ccccc1C2O (stereo not drawn)	i	i	i	11µM	nt
c1ccc(CN2CCC3(CC2)Nc2ccccc2CO3)cc1	i	i	i	i	i
COc1cc(NC(=O)c2ccc3c(c2)OCCO3)ccc1NC(=O)c1cccs1	i	i	i	12.6µM	i
CCOC(=O)c1c(NC(=O)/C=C/c2ccc(Cl)cc2)sc2c1CCC(C)C2 (stereo not drawn)	i	nt	i	i	nt
O=C(O)c1c2c(nc3ccccc13)CCCC2	nt	i	nt	nt	nt
Cc1cc(NC2CCCCC2)nc(-n2nc(C)cc2C)n1	nt	?	nt	nt	14.6µM
COc1ccc2oc(C)c(C(=O)c3ccc([N+](=O)[O-])cc3)c2c1	i	i	nt	22.4µM	i
C[C@H]1CCCN1c1ccc2c(c1)OCCCN(C1CC1)S2(=O)=O	nt	nt	i	nt	nt
Cc1oc(-c2ccc(Cl)cc2)nc1CS(=O)CC(=O)N1CCN(c2cccc(C(F)(F)F)c2)CC1 (stereo not drawn)	i	nt	i	i	nt
Oc1ccc(/C=N/Nc2ccc(C(F)(F)F)cn2)c(O)c1	nt	nt	nt	nt	i
COc1cccc(CN2C(=O)N(c3ccc(C)cc3)C(=O)C2CC(=O)Nc2cc(OC)cc(OC)c2)c1 (stereo not drawn)	i	nt	i	i	nt
Cc1ccc(CNC(=O)CCSCc2cnn(-c3ccccc3)c2-n2cccc2)cc1	i	nt	i	20µM	nt
N#C/C(=C\c1ccc(-c2cc(Cl)ccc2Cl)o1)C(=O)Nc1ccccc1C(=O)O	i	nt	i	i	nt
c1ccc(CSc2nnc(-c3ccncc3)o2)cc1	i	i	i	?	i
CCc1nc2c(OCc3ccc(Cl)cc3)cccn2c1N(C)C(=O)c1ccncc1	i	i	i	i	nt
CC1CCN(c2nc(-c3ccncc3)nc3ccccc23)CC1	i	?	i	13µM	i
Cc1cccc(-c2nnc(NC(=O)c3ccc(Cl)cc3)o2)c1	?	7.08µM	i	?	?
CCOc1ccc(C2C=C(c3ccc(C)cc3)Nc3ncnn32)cc1 (stereo not drawn)	nt	nt	nt	nt	i
Fc1ccccc1N1CCN(c2ncnc3c2nc2n3CCCC2)CC1	i	nt	i	?	nt
S=C(NCCSCc1ccc(Cl)cc1)Nc1ccccc1	i	i	nt	25µM	i
O=C(NCc1ccccc1)C1c2ccccc2OCC(=O)N1Cc1ccc2c(c1)OCO2 (stereo not drawn)	i	i	i	i	nt
SMILES	Abeta yeast res	aSyn yeast inh	FUS suppressor	TDP43 rescue	Mito fusion act
Cc1ccc(N2C(=O)c3cccc([N+](=O)[O-])c3C2=O)cc1C	i	i	i	12.6µM	i
CCOc1ccc(NC(=O)Cn2cc(C(=O)c3ccccc3)c(=O)c3cc4c(cc32)OCO4)cc1	i	nt	i	i	nt
Cc1ccc(C)c(N/N=C2\CCCNC2=O)c1	i	i	nt	20µM	i
CCCCCCCCCCCCCCCCOC(=O)N1CCN(/[N+]([O-])=N/Oc2ccc([N+](=O)[O-])cc2[N+](C)=O)CC1	nt	i	nt	nt	nt
Cc1ccc(Nc2ncnc3c2nc2n3CCCC2)c(Br)c1	i	nt	i	18µM	nt
CC1(C(=O)NC2CCCCC2)Cc2ccccc2C(=O)N1Cc1ccc(Cl)cc1 (stereo not drawn)	i	nt	i	i	nt
CCOc1ccc(-c2nc(N)ncc2-c2ccc(Cl)cc2)c(O)c1	i	i	i	22.4µM	i
Cn1c2ccccc2c(=O)c2ccc(NCc3ccc4c(c3)OCO4)cc21	i	i	i	15.8µM	nt
COc1ccc(C2OCCNC3C2C(=O)N(Cc2ccc(OC)cc2OC)C3Cc2ccccc2)cc1 (stereo not drawn)	nt	nt	i	nt	nt
COc1ccc(NC(=O)C(c2ccc(C)cc2)N(C)C(=O)Cc2cccs2)cc1 (stereo not drawn)	?	i	i	13µM	i
O=C(CSc1nc2ccccc2[nH]1)c1ccccc1F	i	i	i	i	i
Oc1c(Cl)cc(Cl)cc1/C=N/Nc1ncc(Br)cn1	i	1µM	i	i	i
c1ccc(-c2cn(-c3ccccc3)c3ncnc(N4CCCCC4)c23)cc1	i	i	i	18µM	i
O=C(CSc1nc(=O)n(Cc2ccco2)c2c1CCC2)Nc1ccccc1C(F)(F)F	i	nt	i	i	nt
O=C(Cn1cc(SCc2ccccc2F)c2ccccc21)N1CCCCC1	i	nt	i	i	nt
Cc1cc(/C=N/NC(N)=S)c(C)n1-c1cccc(Cl)c1	10µM	i	i	i[0.397 µM]	i
CC(C)Oc1ccc(C(=O)NC2(C(F)(F)F)NC(=O)N(CCCc3ccccc3)C2=O)cc1 (stereo not drawn)	i	i	nt	i	20µM
Cc1nnc(SCc2cccc(CSc3nnc(C)s3)c2)s1	i	i	i	?	i
Cc1ccc(-c2nc(N)s[n+]2-c2ccccc2)cc1	i	i	nt	?	i
Oc1ccccc1N=Nc1ccccc1O	?	13µM	i	?	i
Fc1ccccc1N1CCN(C(c2ccccn2)c2nnnn2C2CCCCC2)CC1 (stereo not drawn)	i	i	i	i	13µM
COc1cccc(-c2nn(-c3ccc(C)cc3)cc2C(=O)N(C)CC(=O)Nc2cccc(F)c2)c1	i	i	nt	22.4µM	?
COc1cc(OC)c(N(C)C(=O)CSc2c3c(nc4ccc(Cl)cc24)CCCC3)cc1Cl	i	nt	?	i	nt
Cc1ccc(Cl)cc1NC(=O)C1CCN(c2nc3ccccc3n3cccc23)CC1	i	nt	i	i	nt
C#CC(c1ccccc1)(c1ccccc1)n1ccnc1	i	i	i	3.55µM	nt
SMILES	Abeta yeast res	aSyn yeast inh	FUS suppressor	TDP43 rescue	Mito fusion act
CCc1ccc(NC(=O)CN(c2ccc(C)cc2)S(=O)(=O)c2c(C)nn(C)c2C)cc1	i	nt	i	i	nt
CC1CCc2nc(NC(=O)CN3CCN(c4ccc(F)cc4)CC3)sc2C1 (stereo not drawn)	i	i	?	16µM	i
COc1ccc(NC(=O)C2Cc3c(-c4ccccc4Oc4ccccc4)ccnc3O2)cc1 (stereo not drawn)	i	i	i	25µM	nt
CC(C)(C)c1ccc(CC(=O)N2CCC2(C)C(=O)Nc2cnc3ccccc3c2)cc1 (stereo not drawn)	i	?	?	18µM	nt
COc1ccccc1N1CCN(C(=O)c2nc(SC)ncc2Cl)CC1	i	nt	i	35.5µM	nt
Cc1ccc(-n2c(C)cc(/C=C(\C#N)C(=O)Nc3ccc(C)c(C)c3)c2C)cc1	i	nt	i	i	nt

High-throughput results deposited in PubChem BioAssay by National Center for Advancing Translational Sciences (NCATS).
